The supplement of paper PMC10849652
Targets with a hit are over-represented here; the source holds about 7,900 in all. About 0.6% of all pairs of compound and target were hits. Values without a mark were called inactive.

Tests used:
Assay in all cases: log2 fold change, soluble protein after heating vs DMSO (PISA); higher = thermal stabilisation; K562 cells, 10 uM, 30 min; active = over 0.2 and 3.5 SD of the protein, either way, in both replicates (recomputed)
[1] = compound: NC(=O)Nc1cc(-c2cccc(F)c2)sc1C(=O)N[C@H]1CCCNC1
In short: (§1)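 Soluble protein was quantified by TMTpro 16plex LC-MS/MS after channel sums were equalised. It was obtained as the supernatant after 21,000xg for 90 min from pooled aliquots of K562 cells (2×10^6 cells/mL, 10 μM compound, 30 min) heated for 3 min across 48°C-58°C and extracted in PBS with 0.5% NP-40 at 4°C. Thermal stability values are relative to control samples and come from duplicates. They are given as log2 fold changes.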

[2] = compound: NC(=O)c1cnc(N[C@@H]2CCCC[C@@H]2N)nc1Nc1cccc(-n2nccn2)c1
In short: as §1

[3] = compound: NC1(c2ccc(-c3nc4ccn5c(=O)[nH]nc5c4cc3-c3ccccc3)cc2)CCC1
In short: as §1

[4] = compound: NCC(=O)Nc1ccc(-n2nc(C(F)(F)F)cc2-c2ccc3c(ccc4ccccc43)c2)cc1
In short: as §1

[5] = compound: Nc1ccccc1NC(=O)c1ccc(CNC(=O)OCc2cccnc2)cc1 [entinostat]
In short: as §1

[6] = compound: O=C(CCCCCCC(=O)Nc1ccccc1)NO [vorinostat]
In short: as §1

[7] = compound: O=C(CCCCCCNC(=O)c1cnc(N(c2ccccc2)c2ccccc2Cl)nc1)NO [citarinostat]
In short: as §1

[8] = compound: O=C(O)c1ccc2c(c1)nc(Nc1cccc(Cl)c1)c1ccncc12 [silmitasertib]
In short: as §1

[9] = compound: O=C1NC(=O)C(c2cnc3ccccn23)=C1c1cn2c3c(cc(F)cc13)CN(C(=O)N1CCCCC1)CC2
In short: as §1

[10] = compound: c1cc(OCCN2CCCCC2)cc(-c2n[nH]c3ccc(-c4nnc[nH]4)cc23)c1
In short: as §1

Chain of UniProt P49189 (P49189 whole entry, looked up): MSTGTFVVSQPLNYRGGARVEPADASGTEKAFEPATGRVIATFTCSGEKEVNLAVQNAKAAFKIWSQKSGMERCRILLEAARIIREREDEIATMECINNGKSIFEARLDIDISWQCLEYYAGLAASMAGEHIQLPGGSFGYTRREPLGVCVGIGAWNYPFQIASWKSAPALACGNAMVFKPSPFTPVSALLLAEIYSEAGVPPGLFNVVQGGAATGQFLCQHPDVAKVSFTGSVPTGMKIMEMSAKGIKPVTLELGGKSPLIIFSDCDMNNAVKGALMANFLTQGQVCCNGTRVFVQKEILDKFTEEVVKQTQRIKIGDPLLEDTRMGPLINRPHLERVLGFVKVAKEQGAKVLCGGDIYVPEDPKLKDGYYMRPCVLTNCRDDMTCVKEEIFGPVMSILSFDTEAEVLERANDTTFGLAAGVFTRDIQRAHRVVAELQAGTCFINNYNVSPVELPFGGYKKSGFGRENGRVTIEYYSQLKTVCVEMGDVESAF
Chain of UniProt Q9NRZ7 (Q9NRZ7 whole entry, looked up): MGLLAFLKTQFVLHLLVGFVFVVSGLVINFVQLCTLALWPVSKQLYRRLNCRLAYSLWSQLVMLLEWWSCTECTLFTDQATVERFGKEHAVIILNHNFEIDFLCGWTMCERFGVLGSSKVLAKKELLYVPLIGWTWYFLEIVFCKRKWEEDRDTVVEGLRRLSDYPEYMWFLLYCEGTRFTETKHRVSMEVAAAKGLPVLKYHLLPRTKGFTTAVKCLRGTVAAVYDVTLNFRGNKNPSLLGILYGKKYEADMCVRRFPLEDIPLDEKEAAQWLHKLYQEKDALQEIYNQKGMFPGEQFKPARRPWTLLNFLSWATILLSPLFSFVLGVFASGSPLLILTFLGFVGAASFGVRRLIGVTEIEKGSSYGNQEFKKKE
Chain of UniProt O00170 (O00170 whole entry, looked up): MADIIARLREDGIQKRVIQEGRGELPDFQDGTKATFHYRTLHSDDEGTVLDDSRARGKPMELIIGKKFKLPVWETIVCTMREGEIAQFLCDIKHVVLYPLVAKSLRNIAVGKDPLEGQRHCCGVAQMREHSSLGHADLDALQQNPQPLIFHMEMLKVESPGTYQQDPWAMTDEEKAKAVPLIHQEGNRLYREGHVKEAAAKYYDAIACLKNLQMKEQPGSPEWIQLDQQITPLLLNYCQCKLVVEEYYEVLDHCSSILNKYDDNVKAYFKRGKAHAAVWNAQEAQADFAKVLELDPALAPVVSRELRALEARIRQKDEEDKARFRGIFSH
Chain of UniProt P02749 (P02749 whole entry, looked up): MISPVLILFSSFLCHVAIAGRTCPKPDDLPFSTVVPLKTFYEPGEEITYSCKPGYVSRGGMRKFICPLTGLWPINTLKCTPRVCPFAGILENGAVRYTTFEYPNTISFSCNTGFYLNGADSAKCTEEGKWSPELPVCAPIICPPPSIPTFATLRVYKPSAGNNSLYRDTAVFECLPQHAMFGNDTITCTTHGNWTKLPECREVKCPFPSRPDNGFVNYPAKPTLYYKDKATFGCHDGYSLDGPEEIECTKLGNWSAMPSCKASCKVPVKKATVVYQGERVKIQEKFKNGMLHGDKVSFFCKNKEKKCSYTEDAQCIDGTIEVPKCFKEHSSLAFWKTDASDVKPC
Chain of UniProt Q13895 (Q13895 whole entry, looked up): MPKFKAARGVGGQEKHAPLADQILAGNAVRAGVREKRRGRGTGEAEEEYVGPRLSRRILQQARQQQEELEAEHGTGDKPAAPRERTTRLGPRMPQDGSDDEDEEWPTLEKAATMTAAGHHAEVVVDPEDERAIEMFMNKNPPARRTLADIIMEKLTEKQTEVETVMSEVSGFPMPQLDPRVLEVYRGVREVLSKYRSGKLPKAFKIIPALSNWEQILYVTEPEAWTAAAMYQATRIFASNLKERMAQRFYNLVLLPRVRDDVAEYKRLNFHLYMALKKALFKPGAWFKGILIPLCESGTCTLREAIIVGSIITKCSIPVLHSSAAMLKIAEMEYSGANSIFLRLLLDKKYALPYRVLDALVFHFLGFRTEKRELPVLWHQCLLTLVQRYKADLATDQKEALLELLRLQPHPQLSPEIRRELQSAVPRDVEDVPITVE
Chain of UniProt Q7L1Q6 (Q7L1Q6 whole entry, looked up): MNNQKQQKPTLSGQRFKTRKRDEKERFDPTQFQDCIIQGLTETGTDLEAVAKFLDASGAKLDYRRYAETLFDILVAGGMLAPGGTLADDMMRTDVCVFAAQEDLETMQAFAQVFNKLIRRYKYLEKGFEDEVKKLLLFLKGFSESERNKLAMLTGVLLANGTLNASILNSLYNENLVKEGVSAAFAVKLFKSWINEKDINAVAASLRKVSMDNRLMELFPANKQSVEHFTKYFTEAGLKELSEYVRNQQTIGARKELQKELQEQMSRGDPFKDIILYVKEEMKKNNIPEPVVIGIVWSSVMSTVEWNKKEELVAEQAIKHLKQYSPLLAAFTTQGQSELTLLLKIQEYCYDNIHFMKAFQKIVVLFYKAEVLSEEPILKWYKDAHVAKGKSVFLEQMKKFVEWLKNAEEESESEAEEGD
Chain of UniProt P08243 (P08243 whole entry, looked up): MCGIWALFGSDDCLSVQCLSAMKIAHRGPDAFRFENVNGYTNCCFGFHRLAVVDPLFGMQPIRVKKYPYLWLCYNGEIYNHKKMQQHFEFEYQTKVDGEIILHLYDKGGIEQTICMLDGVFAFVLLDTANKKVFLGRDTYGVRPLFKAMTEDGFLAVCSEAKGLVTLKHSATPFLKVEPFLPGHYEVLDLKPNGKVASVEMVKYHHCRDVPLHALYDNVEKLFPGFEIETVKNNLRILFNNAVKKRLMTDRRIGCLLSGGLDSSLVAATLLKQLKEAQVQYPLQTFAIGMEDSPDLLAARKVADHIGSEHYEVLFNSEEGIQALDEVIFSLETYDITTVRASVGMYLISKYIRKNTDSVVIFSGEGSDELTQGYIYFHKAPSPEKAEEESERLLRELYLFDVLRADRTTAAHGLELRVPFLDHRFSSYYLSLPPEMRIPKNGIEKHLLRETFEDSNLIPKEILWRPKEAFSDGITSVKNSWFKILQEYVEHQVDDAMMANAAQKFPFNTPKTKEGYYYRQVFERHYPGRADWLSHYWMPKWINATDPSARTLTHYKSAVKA
Chain of UniProt O75882 (O75882 whole entry, looked up): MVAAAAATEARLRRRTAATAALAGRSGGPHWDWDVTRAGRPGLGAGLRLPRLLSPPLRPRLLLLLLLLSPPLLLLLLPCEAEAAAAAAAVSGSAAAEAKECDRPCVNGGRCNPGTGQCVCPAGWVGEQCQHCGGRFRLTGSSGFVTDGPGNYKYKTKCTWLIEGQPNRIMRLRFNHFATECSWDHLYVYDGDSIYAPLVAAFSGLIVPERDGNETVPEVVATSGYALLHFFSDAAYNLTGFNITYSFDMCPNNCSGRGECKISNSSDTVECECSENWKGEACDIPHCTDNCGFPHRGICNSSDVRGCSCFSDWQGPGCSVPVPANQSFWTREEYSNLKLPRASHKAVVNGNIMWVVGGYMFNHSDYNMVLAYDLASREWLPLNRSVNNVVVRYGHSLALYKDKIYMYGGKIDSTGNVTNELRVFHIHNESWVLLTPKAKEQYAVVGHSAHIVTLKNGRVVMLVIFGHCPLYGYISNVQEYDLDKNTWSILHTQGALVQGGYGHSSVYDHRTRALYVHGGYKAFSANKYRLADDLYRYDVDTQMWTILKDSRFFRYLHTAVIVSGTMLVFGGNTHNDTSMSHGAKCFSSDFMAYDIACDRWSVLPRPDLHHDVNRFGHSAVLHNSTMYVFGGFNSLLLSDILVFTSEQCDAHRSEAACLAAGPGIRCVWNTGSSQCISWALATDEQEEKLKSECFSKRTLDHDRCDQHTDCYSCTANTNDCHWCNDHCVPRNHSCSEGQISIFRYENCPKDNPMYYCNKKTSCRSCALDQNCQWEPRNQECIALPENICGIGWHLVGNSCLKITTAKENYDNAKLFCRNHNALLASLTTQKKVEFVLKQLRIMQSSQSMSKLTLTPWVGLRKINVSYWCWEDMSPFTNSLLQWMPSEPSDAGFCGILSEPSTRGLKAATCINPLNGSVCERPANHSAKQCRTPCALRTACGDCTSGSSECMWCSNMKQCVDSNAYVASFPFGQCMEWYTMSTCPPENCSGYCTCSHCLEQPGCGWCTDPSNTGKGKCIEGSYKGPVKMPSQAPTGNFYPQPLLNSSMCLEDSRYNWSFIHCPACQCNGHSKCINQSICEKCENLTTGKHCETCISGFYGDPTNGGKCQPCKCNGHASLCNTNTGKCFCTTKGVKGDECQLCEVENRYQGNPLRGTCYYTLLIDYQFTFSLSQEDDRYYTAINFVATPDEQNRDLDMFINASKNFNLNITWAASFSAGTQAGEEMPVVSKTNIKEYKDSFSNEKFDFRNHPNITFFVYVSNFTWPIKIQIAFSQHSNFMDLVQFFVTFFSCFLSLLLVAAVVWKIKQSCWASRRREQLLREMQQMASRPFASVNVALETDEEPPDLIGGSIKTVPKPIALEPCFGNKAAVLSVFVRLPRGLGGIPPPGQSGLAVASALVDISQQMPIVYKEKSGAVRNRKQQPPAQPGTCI
Chain of UniProt Q6P6C2 (Q6P6C2 whole entry, looked up): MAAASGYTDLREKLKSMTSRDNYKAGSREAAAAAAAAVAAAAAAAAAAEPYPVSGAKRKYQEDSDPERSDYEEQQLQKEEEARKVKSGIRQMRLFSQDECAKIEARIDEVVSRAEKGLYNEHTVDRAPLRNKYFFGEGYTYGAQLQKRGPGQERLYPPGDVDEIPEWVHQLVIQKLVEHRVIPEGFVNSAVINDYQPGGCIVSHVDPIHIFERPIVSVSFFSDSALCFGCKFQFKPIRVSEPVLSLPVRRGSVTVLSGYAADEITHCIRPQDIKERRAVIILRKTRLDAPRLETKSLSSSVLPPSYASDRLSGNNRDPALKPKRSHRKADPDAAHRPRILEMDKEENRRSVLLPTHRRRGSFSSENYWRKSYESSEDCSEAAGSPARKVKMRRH
Chain of UniProt Q9Y2Y0 (Q9Y2Y0 whole entry, looked up): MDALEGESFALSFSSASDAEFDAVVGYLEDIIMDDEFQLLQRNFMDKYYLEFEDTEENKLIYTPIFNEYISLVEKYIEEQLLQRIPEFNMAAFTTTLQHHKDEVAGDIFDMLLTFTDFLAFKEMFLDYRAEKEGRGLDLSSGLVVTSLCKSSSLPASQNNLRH

Target	log2 fold change [1]	log2 fold change [2]	log2 fold change [3]	log2 fold change [4]	log2 fold change [5]	log2 fold change [6]	log2 fold change [7]	log2 fold change [8]	log2 fold change [9]	log2 fold change [10]
AHCYL1 (UniProt O43865)	0.183	0.106	0.003	0.046	-0.109	0.116	-0.017	0.188	-0.002	0.253
BRIX1 (UniProt Q8TDN6)	0.056	-0.025	0.171	0.132	-0.008	0.059	-0.05	0.191	0.401	-0.437
BYSL (UniProt Q13895)	-0.012	0.053	-0.052	0.062	0.046	0.058	-0.007	0.085	0.068	0.001
BZW1 isoform 3 (UniProt Q7L1Q6)	0.071	-0.054	-0.246	-0.093	0.165	0.209	0.075	0.02	0.019	-0.081
BAD (UniProt Q92934)	-0.243	0.033	0.101	-0.018	-0.122	0.011	-0.064	-0.071	0.131	-0.072
AKT1 (UniProt P31749)	-0.085	-0.276	1.61 (active)	-0.002	0.201	-0.024	0.138	0.004	0.1	0.027
ARFGEF1 (UniProt Q9Y6D6)	0.028	0.121	-0.023	0.006	-0.044	0.02	0.009	0.065	0.023	0.069
ALG3 (UniProt Q92685)	-0.039	-0.037	-0.006	0.045	0.172	-0.046	-0.051	0.034	-0.055	-0.027
ALG11 (UniProt Q2TAA5)	-0.052	0.032	-0.093	-0.019	0.01	-0.038	0.039	0.008	-0.002	-0.08
ALKBH5 (UniProt Q6P6C2)	0.031	-0.021	0.102	0.052	-0.076	0.18	0.109	0.033	0.076	0.042
ARL2BP (UniProt Q9Y2Y0)	-0.056	-0.108	-0.129	-0.088	-0.057	0.132	0.006	-0.02	0.108	0.046
AIP (UniProt O00170)	-0.004	0.011	-0.128	0.018	0.084	0.076	0.105	0.038	0.031	0.036
ACAD9 (UniProt Q9H845)	-0.009	-0.051	-0.036	-0.012	-0.021	0.033	0.035	0.021	-0.016	0.007
ACSL1 (UniProt P33121)	-0.058	-0.015	-0.091	-0.003	-0.034	0.004	0.071	0.029	-0.038	-0.022
ALKBH4 (UniProt Q9NXW9)	-0.009	-0.051	-0.427 (active)	0.097	-0.058	-0.031	0.079	0.165	0	-0.014
ADD3 isoform 2 (UniProt Q9UEY8)	0.03	0.059	-0.009	-0.002	-0.018	-0.119	0.08	-0.002	0.019	-0.02
AGPAT3 isoform 3 (UniProt Q9NRZ7)	0.008	-0.044	-0.141	-0.041	0.004	0.004	0.029	0.008	-0.079	-0.044
ASNS (UniProt P08243)	-0.033	-0.018	-0.019	0.008	-0.007	0.018	0.013	-0.044	-0.021	-0.026
ADD1 isoform 3 (UniProt P35611)	0.03	-0.016	0.034	-0.02	-0.071	0.01	0.034	-0.01	-0.06	0.01
ADK (UniProt P55263)	-0.071	0.07	0.12	-0.04	-0.087	-0.044	-0.02	0.011	0.232	0.158
ALDH9A1 isoform 3 (UniProt P49189)	0.04	-0.025	-0.011	-0.05	0.003	-0.003	0.025	-0.045	-0.033	0.015
ATRN (UniProt O75882)	-0.007	-0.023	-0.073	-0.031	-0.016	-0.006	-0.004	0.006	-0.538 (active)	-0.092
ATP6V0A1 isoform 3 (UniProt Q93050)	-0.051	-0.207	-0.184	0.008	0.083	0.062	0.109	0.102	0.019	-0.112
BCAP29 isoform 2 (UniProt Q9UHQ4)	0.001	0.049	0.034	-0.094	-0.014	-0.064	-0.015	0.031	-0.043	-0.036
BCL9L (UniProt Q86UU0)	0.037	-0.009	0.03	0.021	-0.002	0.012	0.017	-0.038	-0.045	0.241 (active)
BRD8 (UniProt Q9H0E9)	0.008	-0.107	0.038	-0.014	-0.041	-0.125	-0.12	0.038	0.022	-0.059
AP2M1 (UniProt C9JTK4)	-0.07	-0.149	-0.111	-0.261	0.043	–	-0.132	0.116	-0.267	0.024
BAIAP2 (UniProt Q9UQB8)	-0.229 (active)	-0.083	-0.086	-0.014	0.019	0.082	0.031	-0.016	0.04	-0.034
APOH (UniProt P02749)	-0.094	-0.109	-0.414	0.065	0.06	0.354	-0.149	0.565	–	0.006
APH1A (UniProt Q96BI3)	-0.048	-0.201	-0.075	0.303 (active)	0.014	-0.024	0.055	0.006	–	0.085
